Hit rate of the full screen: of about 13,000 compounds, about 3,200 (25%) showed an effect of 50% or more. The list shows a part of the results.
Tested on: P. falciparum stage V gametocytes
Set-up: BacTiter-Glo ATP luminescence viability of purified stage V gametocytes in 384-well plates, per cent inhibition versus DMSO
Details: 48 h, 5 µM; inhibitor

| SMILES | % Inhibition [%] |
| --- | --- |
| Cc1cc(N2CCC(NS(=O)(=O)c3ccc(F)cc3)CC2)nc(Nc2cccc(C#N)c2)n1 [TCMDC-134214] | 18.32 |
| CCCCCCOc1ccc(C(=O)NCCCC2CCCN(CCCCCNC(=O)C=Cc3ccc(Cl)c(Cl)c3)C2)cc1 (stereo not shown) [TCMDC-139581] | 50.48 |
| Oc1ccc(Cl)cc1Nc1nc(C(F)(F)F)nc2ccccc12 [TCMDC-125147] | -61.42 |
| COc1ccc(C2=C(Nc3ccc4oc5ccccc5c4c3)c3ccccc3C2=O)cc1 [TCMDC-125672] | 2.294 |
| COc1ccc2ncc(F)c(CCN3CCC(NCc4cnc5c(c4)NC(=O)CS5)CC3)c2c1 [TCMDC-134490] | 87.27 |
| CS(=O)(=O)N1CC2(CCN(CCC(NC(=O)NCc3ccccc3Cl)c3ccc(Cl)c(Cl)c3)CC2)c2ccccc21 (stereo not shown) [TCMDC-141768] | 10.44 |
| Cc1ccccc1CN1CCCN(Cc2ccc(C(=O)Nc3ccc(Cl)cc3)cc2)CC1 [TCMDC-136402] | -5.846 |
| O=C(Nc1ccc(Oc2ccccc2)cc1)N1CCC(CCN2CCC(c3c[nH]c4ccccc34)CC2)CC1 [TCMDC-140190] | 106 |
| CCOc1ccc(Nc2cc(C)nc(Nc3ccc(OCC)cc3)n2)cc1 [TCMDC-125772] | -32.28 |
| CC(C)c1ccc(NC(=O)N[C@H]2CCN(CCCCCNC(=O)/C=C/c3ccc(Cl)c(Cl)c3)C2)cc1 [TCMDC-139510] | 104.6 |
| COc1ccc(-c2cccc(NC(=O)c3cccc(C#N)c3)c2)cc1CN1CCC(O)CC1 [TCMDC-132626] | 84.74 |
| COC(=O)c1ccc(NC(=O)Nc2cccc(CCNCc3ccccc3)c2)cc1 [TCMDC-141910] | 76.66 |
| COc1ccc(C(=O)Nc2nonc2-c2ccc(OC)c(OC)c2)cc1Cl [TCMDC-125400] | 30.18 |
| COc1ccc(Cc2cnc(N)nc2N)cc1OCCCOc1ccccc1 [TCMDC-137364] | -5.696 |
| CCN(CC)S(=O)(=O)c1ccc(CCOCCCCCNCC(O)c2cc(Cl)c(N)c(Cl)c2)s1 (stereo not shown) [TCMDC-132091] | 31.84 |
| CC1(C)N=C(N)N=C(N)N1OCCc1ccc(N)cc1 [TCMDC-131632] | 14.77 |
| Cc1c(Cc2ccc(C(C)C)cc2)cnc2nc(N)nc(N)c12 [TCMDC-138044] | 4.775 |
| C=CCc1cccc(C)c1OCCCON1C(N)=NC(N)=NC1(C)C [TCMDC-131307] | 8.677 |
| CS(=O)(=O)CCNCc1nc(-c2ccc3ncnc(Nc4ccc(OCc5cccc(F)c5)c(Cl)c4)c3c2)cs1 [TCMDC-138499] | -12.17 |
| Oc1cccc(CNCCCN(Cc2ccccc2)c2ccccc2)c1 [TCMDC-137875] | 12.29 |
| CC1(C)N=C(N)N=C(N)N1c1ccc(Oc2ccccc2)cc1 [TCMDC-137712] | 1.861 |
| NC(=O)c1cccc(C(=O)Nc2cccc(-c3cccc(-c4nc5ccc(C(F)(F)F)cc5[nH]4)c3)c2)c1 [TCMDC-132199] | -28.51 |

| SMILES | % Inhibition [%] |
| --- | --- |
| Cc1ccc(-c2ccc(NC(=O)N3CCc4cc(Br)c(N5CCN(C)CC5)cc43)cc2)cn1 [TCMDC-139294] | -24.43 |
| O=C(NC1CCN(CCN2CCc3ccccc3CC2)CC1)c1ccc(-c2ccc(C(F)(F)F)cc2)cc1 [TCMDC-138831] | -7.885 |
| CN1CC[C@H](N(Cc2ccccc2F)c2ccc(C#N)c(Cl)c2)C1 [TCMDC-137035] | 21.12 |
| Cc1ccc(Nc2ccnc3ccc(C(F)(F)F)cc23)cc1O [TCMDC-138307] | -31.91 |
| Cc1[nH]cc(Br)c(=O)c1-c1ccc(Oc2ccc(OC(F)(F)F)cc2)cc1 [TCMDC-136197] | -4.559 |
| O=C(Nc1cccc(-c2ccc(CN3CCCC3)cc2)c1)c1cccc(F)c1 [TCMDC-132647] | 5.119 |
| CCCn1cc2c(ccc3nc(N)nc(N)c32)n1 [TCMDC-137858] | 22.58 |
| COc1cc(OC)c(NC(=O)Nc2ccnc3ccccc23)cc1Cl [TCMDC-139463] | 15 |
| Cc1cc(N2CCCC2=O)ccc1-c1ccc(C(=O)N2CCC(Oc3cccc(Cl)c3)CC2)cc1 [TCMDC-136525] | -32.31 |
| O=C(NCCCCCN1CCC(c2c[nH]c3ccccc23)CC1)c1ccc(Cl)c(Cl)c1 [TCMDC-139112] | -15.31 |
| C=C[C@H]1CN2CC[C@H]1C[C@H]2[C@H](O)c1ccnc2ccccc12 [TCMDC-123934] | 4.056 |
| CN1CCCC(CN2CCN(Cc3cccc(-c4ccc(-c5nc6ccc(F)cc6[nH]5)cc4)c3)CC2)C1 (stereo not shown) [TCMDC-133891] | 104.2 |
| COc1ccc(-c2ccc(NC(=O)c3cccc(Cl)c3)cc2)cc1CN(C)CCO [TCMDC-132527] | 86.37 |
| CC(C)(C)C(=O)Nc1ccc(N2CCN(C(c3ccccc3)c3ccccc3)CC2)c(Cl)c1 [TCMDC-133713] | 36.59 |
| O=C(Nc1ccccc1)N(Cc1cccc(-c2cccc(CNCc3ccc4c(c3)OCO4)c2)c1)C1CCN(Cc2ccccc2)CC1 [TCMDC-140590] | 57.66 |
| Cc1ccc(CNc2ccc3ncc(-c4cccc(C(=O)NCCN(C)C)c4)n3n2)c(C)c1 [TCMDC-136684] | 104.7 |
| O=C(Nc1ccc(Br)c(C(F)(F)F)c1)c1cccc([N+](=O)[O-])c1 [TCMDC-123520] | -21.49 |
| O=C(CCNc1ccnc(NCCc2ccc(F)cc2)n1)Nc1ccccc1 [TCMDC-134824] | 63.53 |
| CC(C)(C)OC(=O)[C@H](CC(N)=O)NC(=O)c1ccc(-c2ccc(-c3nc4cc(C(F)(F)F)ccc4[nH]3)s2)cc1 [TCMDC-132340] | -23.75 |
| CCCc1cc(C)ccc1OCCCON1C(NC(=O)OCC)=NC(NC(=O)OCC)=NC1(C)C [TCMDC-131343] | 12.88 |
| CCCCCC(C)C(C)c1cc(O)c2c(c1)OC(C)(C)C=C2c1cc[n+]([O-])cc1 (stereo not drawn) [TCMDC-131349] | -5.463 |
